Assay outcomes from PubChem BioAssay.
CHX counter: counter-screen for Shiga toxin inhibitors: cycloheximide protein synthesis inhibition; cell reporter, cycloheximide protein synthesis inhibition counterscreen; max response, %; 300,000 compounds, 12% hits; AID 2314; in the data active = max response mostly above about 13%, no sharp cut-off; inactive = mostly below about 14%; also: read at 38.3 µM for the half of the compounds with a filed dose
FMDV antiviral: antivirals against foot and mouth disease virus. FMDV antiviral cell-based qHTS. Potency, µM (doses to about 57.9 µM), most hits filed as inhibitors. 410,000 compounds, 1.2% hits. AID 1159524; calls by dose curve; tested in HEK293T cells; also: read-out not given here; nearly all actives have a fitted effect of over 45% in size
MARV entry inh: inhibitors of Marburg virus binding or cell entry; Marburg virus pseudotyped entry inhibition, cell reporter; Potency, µM (doses to about 37.8 µM), actives largely listed as inhibitors; 300,000 compounds, 1.8% hits; AID 540276; calls by dose curve; tested in HEK293 cells
HCV inhibitor: inhibitors of hepatitis C virus infection; Huh7.5.1 HCVcc-Cre infection, luciferase reporter, 44 h; 340,000 compounds, 3.4% hits; Potency, µM (titrated, usually from 41.8 µM), actives largely listed as inhibitors; active = well fitted inhibition curve with a large enough effect; inconclusive = small, poorly fitted or top-dose-only effect, or another doubt; inactive = no such curve, though single readings can be large or run the other way
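A cell-based infection assay in which seeded cells (1,000 per well) receive test compound after 4 h, are inoculated with HCVcc-Cre at approximately 0.5 moi, and are incubated 44 h before luminescence detection.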
Shiga inhibitor: inhibitors of Shiga toxin in Vero cells. Vero cells, Shiga toxin protein synthesis inhibition reporter. 290,000 compounds, 9.2% hits. inhibition, % at 38.7 µM. AID 2315; in the data active = inhibition mostly above about 28%, no sharp cut-off; inactive = mostly below about 43%
Lassa entry inh: blocks Lassa virus binding to or entry into cells; Potency, µM (highest dose often 37.9 µM), most hits filed as inhibitors; Lassa virus pseudotype entry inhibition, cell reporter; 300,000 compounds, 1.2% hits; AID 540256; calls by dose curve; tested in HEK293 cells; also: nearly all actives have a fitted effect of over 50% in size
Hits are given with their value; i = inactive; ? = inconclusive; nt = no result given. Shown are actives, neighbours in structure and some others; about 13% of the full set was active somewhere.

SMILES | CHX counter | FMDV antiviral | MARV entry inh | HCV inhibitor | Shiga inhibitor | Lassa entry inh
COc1ccc2nc(NC(=O)CSc3nc4ccccc4o3)sc2c1 | 40 | i | i | i | 134 | i
Cc1ccc(NC(=O)NC2CCCCC2)cc1Cl | 34.2 | i | i | i | 59.5 | ?
CC(C)CN(C(=O)CCNC(=O)c1ccc([N+](=O)[O-])cc1)C1CCS(=O)(=O)C1 (centres undefined) | nt | i | i | i | nt | i
Cc1cccc(-c2nc(Cn3c(SCc4cccc(C(F)(F)F)c4)nc4ccncc43)c(C)o2)c1 | nt | i | i | nt | nt | i
Cn1cnc([N+](=O)[O-])c1Sc1nc(N)nc2c1ncn2C1OC(CO)C(O)C1O (centres undefined) | nt | ? | ? | i | nt | 2.8µM
O=C(CNC(=O)[C@@H]1Cc2ccccc2CN1)Nc1ccc2c(c1)OCO2 | i | i | nt | i | i | nt
O=c1c2ccccc2cnn1-c1nc2ccccc2s1 | nt | nt | i | nt | nt | nt
COc1ccc(-c2cc(=O)c3c(O)c(OC)c(O)cc3o2)cc1 | 37.3 | i | nt | i | 45.5 | nt
CCC(=O)N(Cc1ccco1)c1nc(-c2ccc(OC)cc2)cs1 | i | i | i | ? | i | ?
Cc1nn(C)c(C)c1CN(Cc1nc(-c2cc(F)ccc2F)oc1C)C1CC1 | i | ? | ? | ? | i | ?
O=C(NCc1ccccn1)Nc1cccc(F)c1 | 26.2 | i | nt | i | 39.1 | nt
Cn1cnc([N+](=O)[O-])c1Oc1ccc2ccccc2c1 | i | 18µM | ? | ? | i | ?
COc1cc(O)c2c(=O)c3c(OC)c(O)ccc3oc2c1 | 37.0 | i | i | i | 56.3 | i
COc1ccc(S(=O)(=O)N2CCCOC2CNC(=O)C(=O)NCCO)cc1 (centres undefined) | nt | i | nt | nt | nt | nt
Cc1cc(Cl)ccc1OCC(=O)N(Cc1ccco1)Cc1ccco1 | nt | ? | i | nt | nt | i
COc1cccc(-c2cc(C(F)(F)F)n3nc(C(=O)N4CCCCC4c4cccnc4)cc3n2)c1 (centres undefined) | 19.2 | ? | ? | 5.62µM | 51.2 | nt
COc1ccc2nc(Nc3ccc4c(c3)OCO4)sc2c1 | 39 | i | i | ? | 45 | i
CCOC(=O)c1c(CN(C)C)oc2cc(CN(C)C)c(O)c(CSc3ccccc3)c12 | i | i | 10µM | i | i | i
CC(C)CN(C(=O)CCC(=O)OCC(=O)c1ccc(F)c(F)c1)c1c(N)n(CC(C)C)c(=O)[nH]c1=O | i | i | i | i | i | i
COc1ccc(NC(=O)NN2CCOCC2)cc1OC | i | i | i | i | i | i
Cc1ccc2nc(NC(=O)C3CC(=O)N(Cc4ccco4)C3)sc2c1 (centres undefined) | 19 | i | i | i | i | i
C/C(=N\NC(=O)c1cccnc1)c1ccccc1 | 13 | i | ? | i | i | i
CCc1nnc2c3ccccc3nc(Nc3cc(C)cc(C)c3)n12 | nt | i | ? | nt | nt | i
O=c1cc(N=Nc2ccc(Cl)cc2)[nH]c(=O)[nH]1 | i | 25.1µM | i | ? | i | ?
COc1ccccc1C(=O)Nc1cccc2nc(C)ccc12 | i | i | ? | i | i | i
SMILES | CHX counter | FMDV antiviral | MARV entry inh | HCV inhibitor | Shiga inhibitor | Lassa entry inh
COc1cccc2sc(N(CCCN(C)C)C(=O)c3ccc(S(=O)(=O)N4CCc5ccccc5C4)cc3)nc12 | i | i | ? | ? | i | i
O=C(CS(=O)(=O)Cc1ccccc1)Nc1nnc(C(F)(F)F)s1 | i | i | i | i | i | i
Cc1ccc(NC(=O)c2ccc3nccnc3c2)c(C)c1 | 23 | i | ? | i | 31 | i
COC(=O)c1ccc(C(=O)Nc2ccc(C(C)C)cc2N)cc1 | 32 | i | i | i | 70 | i
CCOC(=O)c1cnn(-c2nc3sc4c(c3c(=O)[nH]2)CCCC4)c1N | i | nt | nt | nt | i | nt
COc1ccccc1Nc1cc(C(=O)NC2CCC(C)CC2)c2ccccc2n1 (centres undefined) | nt | i | i | nt | nt | i
CC(C)Cn1c(/C=C/c2ccc(F)cc2)nc2ccccc21 | nt | i | ? | nt | nt | ?
Brc1ccc2nc(-c3ccco3)c(Cc3ccccc3)n2c1 | nt | i | nt | nt | nt | nt
CCn1c2c(c(=O)n3ncc(C(=O)Nc4ccc(OC(F)(F)F)cc4)c13)CN(Cc1ccc(OC)cc1)CC2 | nt | i | nt | nt | nt | i
CN(C)c1ccc(/C=N\Nc2ccccn2)cc1 | 23.9 | i | i | i | 47.1 | ?
O=C(NCC(=O)N1CCN(c2cccc(Cl)c2)CC1)c1ccc(Br)o1 | nt | i | ? | i | nt | i
O=C(COc1ccc(Nc2ccccc2)cc1)Nc1ccncc1 | nt | ? | i | ? | nt | ?
